According to PubChem BioAssay:
The source made the active and inactive calls.

Columns and labels:
[1] = test system: PRMT1 (protein arginine N-methyltransferase 1); test: small molecules binding arginine methyltransferase PRMT1 – biochemical, small-molecule microarray, 635 nm fluorescence, primary screen (AID 1088); settings: higher = more signal;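 also: binding of Prmt1 protein to compounds spotted on small-molecule microarray slides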
[2] = growth effects on S. cerevisiae YJM789 – YJM789 clinical isolate, OD600, 24 h, basal, primary screen (AID 1089); settings: higher = more signal, called active from +8 up or from −8 down;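 also: growth of clinical yeast isolate S. cerevisiae YJM 789 seeded 1000 cells per well; test concentration not given here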
[3] = S. pombe growth modifiers, basal conditions – strain 972, OD600, 24 h, no modulator, primary screen (AID 1090);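 also: basal condition with compound alone and no growth modifier present; test concentration not given here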; settings: S. pombe 972 growth, higher = more signal, called active from +8 up or from −8 down
[4] = budding yeast growth modifiers under rapamycin – strain BY4716, OD600, 96 h, primary screen (AID 1091); also: test concentration not given here; settings: S. cerevisiae BY4716 + rapamycin, higher = more signal, called active from +8 up or from −8 down
[5] = target: Torsin-1A-interacting protein 2 (Homo sapiens) (UniProt Q8NFQ8); test: small molecules binding lysate-expressed LULL1 – cell lysate, human LULL1 lysate, 635/667 nm fluorescence, primary screen (AID 1092); settings: small-molecule microarray, hLULL1 lysate binding, 635 nm fluorescence; higher = more signal;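 also: probe is lysate of COS7 cells overexpressing human LULL1; score merges per-feature 667 nm fluorescence with signal-to-noise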
Torsin-1A-interacting protein 2 (Homo sapiens), sequence (Q8NFQ8 whole entry, looked up): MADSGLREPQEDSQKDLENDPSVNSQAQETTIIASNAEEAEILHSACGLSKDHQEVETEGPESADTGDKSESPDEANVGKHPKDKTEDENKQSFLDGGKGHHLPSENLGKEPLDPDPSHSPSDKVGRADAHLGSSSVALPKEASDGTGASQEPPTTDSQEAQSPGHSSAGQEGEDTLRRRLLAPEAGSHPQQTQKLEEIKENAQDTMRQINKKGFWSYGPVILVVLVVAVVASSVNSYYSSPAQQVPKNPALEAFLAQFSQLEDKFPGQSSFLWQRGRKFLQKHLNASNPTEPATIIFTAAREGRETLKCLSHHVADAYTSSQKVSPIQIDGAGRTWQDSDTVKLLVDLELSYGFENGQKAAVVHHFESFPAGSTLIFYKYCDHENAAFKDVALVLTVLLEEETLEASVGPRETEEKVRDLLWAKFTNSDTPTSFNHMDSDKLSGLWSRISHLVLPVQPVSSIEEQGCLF

[6] = optical density change of DRC41 E. coli – strain DRC41, OD650, 24 h, E. coli filamentation project, primary screen (AID 1093);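 also: MC1000 strain lacking acrAB efflux and sulA so SOS filamentation is blocked; test concentration not given here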; settings: E. coli DRC41 growth, higher = more signal, called active from +8 up or from −8 down
[7] = probe aLefty2 binding to arrayed compounds – biochemical, biotinylated probe, 635/667 nm fluorescence, primary screen (AID 1094); settings: small-molecule microarray, higher = more signal;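 also: score merges spot fluorescence near 667 nm with spot signal-to-noise ratio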
[8] = test system: Noggin (protein binding on small-molecule microarray); test: small molecules binding Noggin protein – biochemical, 635/667 nm fluorescence, primary screen (AID 1095); settings: 635 nm fluorescence, higher = more signal;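 also: score merges 667 nm feature fluorescence with signal to noise over triplicate slides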
[9] = target: Neurogenic locus notch homolog protein 3 (Homo sapiens) (UniProt Q9UM47); test: small molecules binding NOTCH3 protein – biochemical, 635/667 nm fluorescence, primary screen (AID 1096); settings: small-molecule microarray, 635 nm fluorescence, higher = more signal
Neurogenic locus notch homolog protein 3 (Homo sapiens), sequence (Q9UM47 whole entry, looked up): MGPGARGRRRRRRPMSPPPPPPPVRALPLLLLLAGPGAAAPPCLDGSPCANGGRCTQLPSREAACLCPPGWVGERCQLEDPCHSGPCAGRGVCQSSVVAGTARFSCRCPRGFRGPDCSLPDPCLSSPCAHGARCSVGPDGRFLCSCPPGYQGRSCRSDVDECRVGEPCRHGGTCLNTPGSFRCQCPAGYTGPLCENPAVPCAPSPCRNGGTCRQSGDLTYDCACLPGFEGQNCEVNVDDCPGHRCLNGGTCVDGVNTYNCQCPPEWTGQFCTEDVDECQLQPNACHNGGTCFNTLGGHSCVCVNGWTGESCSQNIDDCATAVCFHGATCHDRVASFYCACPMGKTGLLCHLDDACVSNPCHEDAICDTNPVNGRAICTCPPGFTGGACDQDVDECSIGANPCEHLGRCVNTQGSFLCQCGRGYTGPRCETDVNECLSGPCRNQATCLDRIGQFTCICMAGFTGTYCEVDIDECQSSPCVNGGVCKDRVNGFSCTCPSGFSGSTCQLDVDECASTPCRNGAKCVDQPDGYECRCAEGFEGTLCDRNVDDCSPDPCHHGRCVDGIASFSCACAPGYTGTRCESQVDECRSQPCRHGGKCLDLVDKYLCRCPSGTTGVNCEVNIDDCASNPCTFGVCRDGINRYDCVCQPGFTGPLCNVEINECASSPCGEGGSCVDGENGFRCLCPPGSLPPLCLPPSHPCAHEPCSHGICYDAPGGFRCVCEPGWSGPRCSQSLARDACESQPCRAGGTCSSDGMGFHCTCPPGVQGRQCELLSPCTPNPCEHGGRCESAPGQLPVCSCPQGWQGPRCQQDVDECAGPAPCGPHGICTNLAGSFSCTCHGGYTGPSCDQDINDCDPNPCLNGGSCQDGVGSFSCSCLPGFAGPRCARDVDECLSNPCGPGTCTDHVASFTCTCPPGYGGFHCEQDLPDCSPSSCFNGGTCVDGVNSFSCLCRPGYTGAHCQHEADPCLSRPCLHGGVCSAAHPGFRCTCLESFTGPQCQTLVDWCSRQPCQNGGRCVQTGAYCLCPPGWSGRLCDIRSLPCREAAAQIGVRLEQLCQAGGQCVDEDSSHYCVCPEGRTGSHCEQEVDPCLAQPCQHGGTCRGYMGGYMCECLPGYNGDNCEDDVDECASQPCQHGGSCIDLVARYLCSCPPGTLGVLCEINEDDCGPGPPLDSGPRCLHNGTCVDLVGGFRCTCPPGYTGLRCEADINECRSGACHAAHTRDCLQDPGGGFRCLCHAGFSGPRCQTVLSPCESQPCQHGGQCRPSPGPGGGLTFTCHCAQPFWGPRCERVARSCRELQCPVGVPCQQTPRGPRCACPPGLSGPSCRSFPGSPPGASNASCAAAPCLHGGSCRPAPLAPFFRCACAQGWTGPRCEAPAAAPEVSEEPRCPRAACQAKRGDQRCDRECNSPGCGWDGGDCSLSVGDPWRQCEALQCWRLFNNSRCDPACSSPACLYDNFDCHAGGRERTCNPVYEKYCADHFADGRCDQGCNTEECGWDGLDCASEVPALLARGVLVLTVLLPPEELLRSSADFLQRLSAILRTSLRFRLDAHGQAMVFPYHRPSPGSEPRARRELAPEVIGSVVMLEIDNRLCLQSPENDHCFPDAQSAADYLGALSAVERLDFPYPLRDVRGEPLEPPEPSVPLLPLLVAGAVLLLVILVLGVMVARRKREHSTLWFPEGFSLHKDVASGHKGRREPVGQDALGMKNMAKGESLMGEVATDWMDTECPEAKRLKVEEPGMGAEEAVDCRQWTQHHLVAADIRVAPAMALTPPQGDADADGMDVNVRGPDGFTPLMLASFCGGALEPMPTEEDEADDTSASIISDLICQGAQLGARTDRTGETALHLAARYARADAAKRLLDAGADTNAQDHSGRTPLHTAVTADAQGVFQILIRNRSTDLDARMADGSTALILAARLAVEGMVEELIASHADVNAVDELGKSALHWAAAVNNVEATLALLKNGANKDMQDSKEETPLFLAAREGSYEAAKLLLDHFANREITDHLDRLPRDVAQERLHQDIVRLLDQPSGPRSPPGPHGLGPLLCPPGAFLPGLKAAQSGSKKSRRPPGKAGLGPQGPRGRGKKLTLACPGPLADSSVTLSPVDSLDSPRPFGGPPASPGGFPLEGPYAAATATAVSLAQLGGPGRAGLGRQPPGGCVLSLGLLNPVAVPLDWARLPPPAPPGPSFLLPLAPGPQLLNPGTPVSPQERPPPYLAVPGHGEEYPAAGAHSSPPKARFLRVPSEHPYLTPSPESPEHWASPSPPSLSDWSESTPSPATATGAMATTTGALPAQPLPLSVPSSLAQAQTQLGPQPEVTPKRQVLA

[10] = probe aEGFR binding to arrayed compounds – biochemical, biotinylated probe, 635/667 nm fluorescence, primary screen (AID 1097); settings: small-molecule microarray, higher = more signal;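 also: probe is a biotinylated anti-EGFR antibody binding compounds printed on slides; score combines fluorescence near 667 nm and signal to noise of each spot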

SMILES | composite z-score [1] | z-score [2] | z-score [3] | z-score [4] | composite z-score [5] | z-score [6] | composite z-score [7] | composite z-score [8] | composite z-score [9] | composite z-score [10]
COC(=O)c1c(CC[C@@H](CO)NC(=O)N2CCC[C@H]2Cn2cc(C3(O)CCCCC3)nn2)oc(C(C)=O)c1C(=O)OC | 1.53 | 0.752 (inactive) | -0.154 (inactive) | -1.28 (inactive) | 3.4 | -0.889 (inactive) | -0.124 | 0.872 | 0.916 | -0.0097
CC(C)c1ccc(NN2C(C(O)c3ccc(C#N)cc3)C=CC3C(=O)N(c4ccccc4)C(=O)C32)cc1 (stereo not given) | 1.54 | 0.902 (inactive) | 0.608 (inactive) | 0.44 (inactive) | 3.36 | -1.27 (inactive) | 0.286 | -0.144 | 1.07 | 0.16
COC(=O)C1=CC(CCCO)=CC(c2cccs2)N(C)C=C1C(=O)OC (stereo not given) | 0.0782 | 0.112 (inactive) | 0.009 (inactive) | 0.241 (inactive) | 1.6 | 0.39 (inactive) | 0.0099 | -0.561 | 0.275 | -0.0034
COc1cc2c(cc1O)C=[N+](Cc1sc3ccccc3c1Cl)CC2 | 0.286 | -1.02 (inactive) | -15.5 (active) | -1.31 (inactive) | -0.0121 | 0.461 (inactive) | 0.0216 | 0.346 | -0.119 | -0.126
